Results on five compounds are retold here after PubChem BioAssay.

The structures appear in SMILES notation. Calls of active or inactive are those of the source.

Assay [1] has as its system Human papillomavirus type 1a protein E7 (residues 44-93). In words: small molecules binding HPV E7 44-93 – biochemical, small-molecule microarray, residues 44-93, 635 nm fluorescence, primary screen (AID 1108).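 Note: E7 fragment applied at 1 µg/mL in TBST for 1 h at 4 C; score combines spot fluorescence with its signal to noise ratio.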 The following applies: fluorescence 635 nm, higher = more signal.
The nature of assay [2]: hepatitis C replication reporter changes, two-sided – Huh7 cells, luciferase reporter, HCV replication inhibitor project, primary screen (AID 1109).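 Note: huh7 hepatoma cells harbouring a luciferase neomycin HCV replicon reporter; luciferase luminescence as measure of HCV replicon replication; test concentration not given here.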 As to conditions: Huh7 HCV replicon luciferase reporter, 48 h; higher = more signal. On the technique in general: A reporter such as luciferase makes a cellular process visible.
Assay [3] concerns the target Left-right determination factor 2 (Homo sapiens) (UniProt O00292). In words: small molecules binding LEFTY2 protein – biochemical, small-molecule microarray, 635 nm fluorescence scan, primary screen (AID 1110). As to conditions: higher = more signal.
Assay [4] addresses Calmodulin-1 (Homo sapiens) (UniProt P0DP23). In words: small molecules binding calmodulin-1 with EGTA – biochemical, small-molecule microarray, Cy5-labelled CALM1, profiling panel (AID 1111).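 Note: labelled calmodulin applied in Tris saline Tween buffer holding calcium plus EGTA and DTT.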 As to conditions: Cy5-CALM1 binding fluorescence, higher = more signal.
The target is the same in assay [5]. In words: small molecules binding Ca-loaded calmodulin-1 – biochemical, small-molecule microarray, Cy5-labelled CALM1, plus calcium, artefact control for SMM control-protein annotation, profiling panel (AID 1112).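 Note: score merges spot fluorescence with signal to noise from triplicate slides.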 The following applies: Cy5-CALM1 binding fluorescence, higher = more signal.
Assay [6] in a line: probe aWnt5a binding to arrayed compounds – biochemical, biotinylated probe, 635/667 nm fluorescence, primary screen (AID 1113).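 Note: score merges 667 nm fluorescence intensity with signal-to-noise per printed feature.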 As to conditions: small-molecule microarray, higher = more signal.
The nature of assay [7]: probe aShh binding to arrayed compounds – biochemical, biotinylated probe, 635/667 nm fluorescence, primary screen (AID 1114).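 Note: probe is biotin-labelled aShh protein from a stem cell growth factor screen; measures binding of labelled protein to compounds printed on the slide; score merges feature fluorescence at 667 nm with signal-to-noise.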 The following applies: small-molecule microarray, higher = more signal.
The nature of assay [8]: probe aNog binding to arrayed compounds – biochemical, biotinylated probe, 635/667 nm fluorescence, primary screen (AID 1115).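 Note: probe is biotinylated aNog protein used at 0.15 µg/mL for 1 h at 4 C; z-score combines 667 nm fluorescence of each spot with its signal to noise.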 The following applies: small-molecule microarray, higher = more signal.
The target in assay [9] is Torsin-1A-interacting protein 1 (Homo sapiens) (UniProt Q5JTV8). In words: compound microarray binding of lysate hLAP1 – cell lysate, small-molecule microarray, COS7 lysate, 635/667 nm fluorescence, primary screen (AID 1116). As to conditions: 635 nm fluorescence, higher = more signal.
Assay [10] has as its target Alpha-bungarotoxin (Bungarus multicinctus) (UniProt P60615). In words: compounds binding labelled alpha-BTX control protein – biochemical, small-molecule microarray, Alexa647 label, 635/667 nm fluorescence, artefact control for SMM control protein annotation, profiling panel (AID 1117). The following applies: alpha-BTX-A647 binding fluorescence, higher = more signal.
Assay [11] deals with Albumin (Bos taurus) (UniProt P02769). In words: compounds binding labelled BSA control protein – biochemical, small-molecule microarray, Alexa647 label, 635/667 nm fluorescence, artefact control for SMM control protein annotation, profiling panel (AID 1118).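 Note: score merges 667 nm emission intensity and signal-to-noise per printed compound spot.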 As to conditions: BSA-A647 binding, fluorescence 635 nm, higher = more signal.
The nature of assay [12]: probe aXIP binding to arrayed compounds – biochemical, NeuroSMM set, 635/667 nm fluorescence, primary screen (AID 1119).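 Note: probe is the protein aXip251-270 applied at 1 µg/mL to compound-printed slides; binding of probe to printed compounds measured as 667 nm fluorescence plus signal to noise.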 The following applies: small-molecule microarray, higher = more signal, called active from +8 up or from −8 down.
A short description of assay [13]: probe aNOTCH3 binding on compound microarray – biochemical, small-molecule microarray, 635/667 nm fluorescence, primary screen (AID 1120).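 Note: probe is a biotin-tagged antibody raised against NOTCH3 rather than NOTCH3 protein; score merges spot fluorescence near 667 nm with spot signal to noise.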 The following applies: higher = more signal.
Assay [14] in a line: probe aNOTCH2 binding on compound microarray – biochemical, small-molecule microarray, 635/667 nm fluorescence, primary screen (AID 1121).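 Note: score merges feature fluorescence read at 667 nm with its signal to noise.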 The following applies: higher = more signal.
Assay [15] has as its target Carbonic anhydrase 2 (Homo sapiens) (UniProt P00918). In words: compounds binding carbonic anhydrase 2 – biochemical, small-molecule microarray, Alexa647-labelled CAII, profiling panel (AID 1122). The following applies: CAII-A647 binding fluorescence, higher = more signal.
The nature of assay [16]: COS7 lysate on small-molecule microarray, probe aHis, 635 nm (AID 1123).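 Note: z-score combines 667nm fluorescence intensity with signal-to-noise per printed compound spot.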 As to conditions: COS7 cell lysate, fluorescence, higher = more signal.
The nature of assay [17]: probe aLAP1 signal on lysate-treated microarray – cell lysate, small-molecule microarray, COS7 lysate, primary screen (AID 1124).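 Note: lysate comes from COS7 cells expressing LAP1 and is applied at 0.3 µg/mL; score merges spot fluorescence near 667 nm with signal-to-noise over triplicate slides.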 As to conditions: probe aLAP1, fluorescence, higher = more signal.
Assay [18] concerns Sam68 (KHDRBS1). In words: compounds binding KHDRBS1 protein – biochemical, small-molecule microarray, 635 nm fluorescence, primary screen (AID 1125).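 Note: score merges 667 nm channel intensity with signal to noise over triplicate slides.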 As to conditions: higher = more signal.
In assay [19] the test system is Chordin-like protein 2 (CHRDL2). In words: compounds binding chordin-like 2 – biochemical, small-molecule microarray, 635 nm fluorescence, primary screen (AID 1126).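 Note: printed compound slides probed with Chrdl2 protein at 4 µg/mL for 1 h at 4 C; score merges 667 nm emission intensity with signal to noise over three replicate slides.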 As to conditions: fluorescence 635 nm, higher = more signal.
Assay [20] addresses Concanavalin-A (Canavalia ensiformis) (UniProt P02866). In words: compounds binding concanavalin A lectin – biochemical, small-molecule microarray, Alexa647 label, 635 nm, artefact control for SMM control protein annotation, primary screen (AID 1127).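 Note: z combines 667 nm emission intensity with signal-to-noise across three replicate slides.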 The following applies: ConA-A647 binding fluorescence, higher = more signal.

Concanavalin-A (Canavalia ensiformis), sequence (P02866 whole entry, looked up): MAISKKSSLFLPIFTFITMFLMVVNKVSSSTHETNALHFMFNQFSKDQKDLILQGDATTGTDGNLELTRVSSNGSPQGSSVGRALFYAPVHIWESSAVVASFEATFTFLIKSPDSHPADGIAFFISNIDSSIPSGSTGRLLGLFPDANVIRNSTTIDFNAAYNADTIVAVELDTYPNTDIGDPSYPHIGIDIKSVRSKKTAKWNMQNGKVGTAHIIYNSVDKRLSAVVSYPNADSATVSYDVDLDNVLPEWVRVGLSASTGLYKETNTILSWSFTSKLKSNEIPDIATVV
Albumin (Bos taurus), sequence (P02769 whole entry, looked up): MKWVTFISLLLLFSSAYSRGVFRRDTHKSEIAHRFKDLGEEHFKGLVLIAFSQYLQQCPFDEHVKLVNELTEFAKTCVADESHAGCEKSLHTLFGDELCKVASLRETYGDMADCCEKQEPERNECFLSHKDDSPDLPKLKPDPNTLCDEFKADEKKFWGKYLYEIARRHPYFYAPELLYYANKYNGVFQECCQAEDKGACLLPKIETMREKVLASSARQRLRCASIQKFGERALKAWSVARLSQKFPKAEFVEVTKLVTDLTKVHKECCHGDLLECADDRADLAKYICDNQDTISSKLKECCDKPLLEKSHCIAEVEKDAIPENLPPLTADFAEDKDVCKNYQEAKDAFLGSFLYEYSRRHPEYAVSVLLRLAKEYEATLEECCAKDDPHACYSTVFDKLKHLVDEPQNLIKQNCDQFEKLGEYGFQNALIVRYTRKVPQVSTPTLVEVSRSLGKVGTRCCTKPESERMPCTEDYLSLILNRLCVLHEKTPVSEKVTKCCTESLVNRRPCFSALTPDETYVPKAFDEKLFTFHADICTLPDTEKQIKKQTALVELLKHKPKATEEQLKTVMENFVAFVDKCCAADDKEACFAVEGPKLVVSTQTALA
Torsin-1A-interacting protein 1 (Homo sapiens), sequence (Q5JTV8 whole entry, looked up): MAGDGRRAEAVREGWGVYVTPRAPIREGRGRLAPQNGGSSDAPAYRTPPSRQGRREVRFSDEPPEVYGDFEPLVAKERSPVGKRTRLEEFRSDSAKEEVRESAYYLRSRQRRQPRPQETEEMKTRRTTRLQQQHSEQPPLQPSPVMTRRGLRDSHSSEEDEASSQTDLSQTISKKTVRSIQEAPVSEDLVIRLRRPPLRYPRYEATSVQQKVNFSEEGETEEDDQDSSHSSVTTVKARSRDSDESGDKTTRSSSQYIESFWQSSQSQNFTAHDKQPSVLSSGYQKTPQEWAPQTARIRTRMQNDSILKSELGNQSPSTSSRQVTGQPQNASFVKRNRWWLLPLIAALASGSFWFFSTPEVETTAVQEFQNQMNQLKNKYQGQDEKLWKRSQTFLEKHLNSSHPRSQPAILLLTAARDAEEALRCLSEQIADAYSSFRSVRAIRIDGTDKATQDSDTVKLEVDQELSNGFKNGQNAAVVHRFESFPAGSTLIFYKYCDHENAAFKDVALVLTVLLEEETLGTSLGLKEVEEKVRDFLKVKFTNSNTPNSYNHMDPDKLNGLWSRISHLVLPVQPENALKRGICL
Left-right determination factor 2 (Homo sapiens), sequence (O00292 whole entry, looked up): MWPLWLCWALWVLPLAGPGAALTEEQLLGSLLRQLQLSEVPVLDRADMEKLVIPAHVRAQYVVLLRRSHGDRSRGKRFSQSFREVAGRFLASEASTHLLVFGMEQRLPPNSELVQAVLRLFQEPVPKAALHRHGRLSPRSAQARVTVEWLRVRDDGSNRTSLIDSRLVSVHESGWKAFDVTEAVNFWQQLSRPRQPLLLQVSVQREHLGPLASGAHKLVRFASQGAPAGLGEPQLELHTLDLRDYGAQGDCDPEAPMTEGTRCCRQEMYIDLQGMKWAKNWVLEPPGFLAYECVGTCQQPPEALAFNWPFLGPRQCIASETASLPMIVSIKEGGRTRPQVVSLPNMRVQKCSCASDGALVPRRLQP
Alpha-bungarotoxin (Bungarus multicinctus), sequence (P60615 whole entry, looked up): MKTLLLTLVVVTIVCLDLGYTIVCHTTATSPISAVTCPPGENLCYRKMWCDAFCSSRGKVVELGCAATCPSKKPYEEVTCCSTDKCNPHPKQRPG

`C=C(CCCC)/C(=C/C[C@H](OC(=O)c1ccncc1)c1cccc(OCCO)c1)c1cc(C(=O)OC)ccc1OC`: the composite z-score in assay [1] was 0.799; in assay [3], 0.385; in assay [4], 0.267; in assay [5] it was -0.784; in [6], 0.0394; in assay [7], 0.14. Moreover, the composite z-score in assay [8] was -0.226; in assay [9] it was 0.516; in assay [10], 0.582; in assay [11], -0.2; in assay [13] it was 0.074; in [14], -0.131. Moreover, the composite z-score is 0.0309 in [15]; 1.09 in assay [16]; -0.132 in assay [17]; 0.711 in assay [18]; 0.363 in [19]; 0.724 in [20]. For the same compound, the z-score in assay [2] was -2.61. The composite Z-score in assay [12] was -0.331 (inactive).
In the case of `O=C(O)[C@@H]1Cc2c([nH]c3ccccc23)[C@@H](c2ccccc2)N1`, the composite z-score was 0.681 in assay [1]; 0.414 in assay [3]; -0.106 in assay [4]; -0.568 in assay [5]; -0.141 in assay [6]; -0.124 in [7]. The composite z-score in assay [8] is -0.013; in assay [9] it was 0.3; in assay [10], 0.236; in [11] it was 0.118; in assay [13], -0.082; in assay [14], -0.0148. The composite z-score in assay [15] is -0.0448; in assay [16], 0.319; in [17], -0.0124; in assay [18], -0.188; in [19], 0.379; in assay [20], 0.813. In [2], this compound registered a z-score of -0.161. The composite Z-score in assay [12] was 0.756 (inactive).
Turning to `O=C1O[C@@H](c2ccccc2)[C@@H](c2ccccc2)N2[C@@H](c3ccccc3OCCO)[C@]3(C(=O)Nc4ccc(C#CC5=CCCCC5)cc43)[C@@H](C(=O)O)[C@H]12`, the composite z-score in assay [1] was 0.799; in assay [3], 0.0802; in assay [4], 1.7; in assay [5], 0.957; in [6], -0.0539; in [7], 0.13. The composite z-score in assay [8] is 0.0014; in assay [9] it was 0.612; in [10], 1.77; in assay [11] it was 0.664; in [13], 0.0563; in assay [14] it was -0.0391. Also, the composite z-score in assay [15] was 0.549; in assay [16], 1.67; in [17], 0.659; in assay [18], 1.33; in [19] it was -0.241; in assay [20] it was 1.08. The same compound gave a z-score in assay [2] of -2.28. Moreover, the composite Z-score in [12] is -0.114 (inactive).
Take `CCOC(=O)C1=C[C@@H](c2ccccc2)N(S(=O)(=O)c2ccc(C)cc2)[C@H]1c1ccc(F)cc1`: the composite z-score in assay [1] was 0.431; in assay [3] it was 0.446; in assay [4], 0.37; in assay [5], 0.342; in assay [6] it was -0.0718; in assay [7], 0.0929. In addition, the composite z-score in assay [8] is 0.862; in [9], 0.904; in assay [10] it was 1.27; in assay [11] it was 0.823; in [13] it was 0.0836; in [14], 0.111. Further, the composite z-score in [15] was 0.283; in assay [16], 1.57; in assay [17], 0.284; in [18] it was 1.16; in assay [19], -0.0043; in [20] it was 1.12. In [2], the z-score was -1.97. In addition, the composite Z-score in assay [12] is -0.263 (inactive).
On to `C=CC[C@]1(C(N)=O)N=C(c2ccc(OCCCO)cc2)O[C@H]1c1ccccc1CN=[N+]=[N-]`, for which the composite z-score in [1] is 1.03; in assay [3] it was -1.11; in assay [4], 1.91; in [5], 1.14; in [6], -0.124; in [7], -0.203. Further, the composite z-score is 0.165 in [8]; 1.87 in assay [9]; 1.03 in [10]; 1.05 in assay [11]; -0.0502 in assay [13]; -0.0785 in assay [14]. Besides, the composite z-score was 0.856 in assay [15]; 2.69 in [16]; 0.623 in assay [17]; 1.11 in assay [18]; -0.63 in assay [19]; 0.885 in assay [20]. The z-score in [2] was -1.33. Moreover, the composite Z-score in assay [12] was 0.221 (inactive).
